Assay results reported in the supplement of paper PMC8728848.
Many of the other results were omitted from the sample, so the strongest signals are more common in it than they were.

Columns and labels:
Assay in all cases: glycan array binding signal (z-score within array); higher = stronger binding
Conditions in all cases: glycan notation: IUPAC condensed, linker removed
[1] = target: Fuc(a1-2)Gal(b1-4)Fuc(a1-3)]GlcNAc(b1-2)Man(a1-3)[Fuc(a1-2)Gal(b1-4)[Fuc(a1-3)]GlcNAc(b1-2)Man(a1-6)]Man(b1-4)GlcNAc(b1-4)GlcNAc
Outline: (§1)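 Glycan array binding is given as a within-array Z-score, which can be read as non-binding when negative. The arrays, 3228 of them, came from the Consortium for Functional Glycomics database and were retained only where the protein sequence was available. Z-scores were averaged across arrays of the same protein sequence at different concentrations or buffers and across linkers.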

[2] = target: Fuc(a1-2)[Gal(a1-4)]Gal(b1-4)GlcNAc
Outline: as §1

[3] = target: Fuc(a1-2)[GalNAc(a1-3)]Gal(b1-3)GlcNAc(b1-3)GalNAc
Outline: as §1

Fuc(a1-4)GlcNAc = target: Fuc(a1-4)GlcNAc
Outline: as §1

Gal(a1-3)Gal(b1-3)GlcNAc = target: Gal(a1-3)Gal(b1-3)GlcNAc
Outline: as §1

[4] = target: Gal(a1-3)Gal(b1-3)GlcNAc(b1-2)Man
Outline: as §1

[5] = target: Gal(a1-3)Gal(b1-3)GlcNAc(b1-6)GalNAc
Outline: as §1

[6] = target: Gal(a1-3)Gal(b1-4)GlcNAc(b1-2)Man(a1-3)[Gal(a1-3)Gal(b1-4)GlcNAc(b1-2)Man(a1-6)]Man(b1-4)GlcNAc(b1-4)GlcNAc
Outline: as §1

[7] = target: Gal(a1-3)Gal(b1-4)[Fuc(a1-3)]GlcNAc(b1-2)Man(a1-3)[Gal(a1-3)Gal(b1-4)[Fuc(a1-3)]GlcNAc(b1-2)Man(a1-6)]Man(b1-4)GlcNAc(b1-4)GlcNAc
Outline: as §1

[8] = target: Gal(a1-3)[Gal(a1-4)]Gal(b1-4)GlcNAc
Outline: as §1

Gal(a1-4)Gal(b1-4)Gal = target: Gal(a1-4)Gal(b1-4)Gal
Outline: as §1

Gal(a1-4)Gal(b1-4)GlcNAc = target: Gal(a1-4)Gal(b1-4)GlcNAc
Outline: as §1

[9] = target: Gal(a1-4)Gal(b1-4)GlcNAc(b1-2)Man(a1-3)[Gal(a1-4)Gal(b1-4)GlcNAc(b1-2)Man(a1-6)]Man(b1-4)GlcNAc(b1-4)GlcNAc
Outline: as §1

[10] = target: Gal(a1-4)Gal(b1-4)GlcNAc(b1-3)Gal(b1-4)Glc
Outline: as §1

Gal(a1-4)GlcNAc = target: Gal(a1-4)GlcNAc
Outline: as §1

Gal(b1-2)Gal = target: Gal(b1-2)Gal
Outline: as §1

Gal(b1-3)Gal(b1-4)GlcNAc = target: Gal(b1-3)Gal(b1-4)GlcNAc
Outline: as §1

Gal(b1-3)GalNAc = target: Gal(b1-3)GalNAc
Outline: as §1

[11] = target: Gal(b1-3)GalNAc(a1-3)[Fuc(a1-2)]Gal(b1-4)GlcNAc
Outline: as §1

[12] = target: Gal(b1-3)GlcNAc(a1-3)Gal(b1-4)GlcNAc
Outline: as §1

[13] = target: Gal(b1-3)GlcNAc(b1-3)Gal(b1-4)GlcNAc(b1-2)Man(a1-3)[Gal(b1-3)GlcNAc(b1-3)Gal(b1-4)GlcNAc(b1-2)Man(a1-6)]Man(b1-4)GlcNAc(b1-4)GlcNAc
Outline: as §1

[14] = target: Gal(b1-3)GlcNAc(b1-6)GalNAc
Outline: as §1

[15] = target: Gal(b1-3)[Fuc(a1-4)]GlcNAc(b1-3)Gal(b1-4)[Fuc(a1-3)]GlcNAc
Outline: as §1

Gal(b1-4)Glc6S = target: Gal(b1-4)Glc6S
Outline: as §1

[16] = target: Gal(b1-4)GlcNAc(a1-6)Gal(b1-4)GlcNAc
Outline: as §1

[17] = target: Gal(b1-4)GlcNAc(b1-2)Man(a1-3)Man(b1-4)GlcNAc(b1-4)GlcNAc
Outline: as §1

[18] = target: Gal(b1-4)GlcNAc(b1-2)Man(a1-3)[Gal(b1-4)GlcNAc(b1-2)Man(a1-6)]Man(b1-4)GlcNAc(b1-4)GlcNAc
Outline: as §1

[19] = target: Gal(b1-4)GlcNAc(b1-2)Man(a1-3)[Man(a1-6)]Man(b1-4)GlcNAc(b1-4)GlcNAc
Outline: as §1

[20] = target: Gal(b1-4)GlcNAc(b1-2)Man(a1-6)Man(b1-4)GlcNAc(b1-4)GlcNAc
Outline: as §1

[21] = target: Gal(b1-4)GlcNAc(b1-2)Man(a1-6)[GlcNAc(b1-2)Man(a1-3)]Man(b1-4)GlcNAc(b1-4)GlcNAc
Outline: as §1

[22] = target: Gal(b1-4)GlcNAc(b1-3)[Gal(b1-4)GlcNAc(b1-6)]Gal(b1-4)GlcNAc
Outline: as §1

Gal3S(b1-4)Glc6S = target: Gal3S(b1-4)Glc6S
Outline: as §1

Gal6S(b1-3)GlcNAc6S = target: Gal6S(b1-3)GlcNAc6S
Outline: as §1

Gal6S(b1-4)Glc6S = target: Gal6S(b1-4)Glc6S
Outline: as §1

Gal6S(b1-4)GlcNAc = target: Gal6S(b1-4)GlcNAc
Outline: as §1

Gal6S(b1-4)GlcNAc6S = target: Gal6S(b1-4)GlcNAc6S
Outline: as §1

GalNAc(b1-6)GalNAc = target: GalNAc(b1-6)GalNAc
Outline: as §1

[23] = target: GlcNAc(a1-4)Gal(b1-3)GlcNAc
Outline: as §1

[24] = target: GlcNAc(b1-2)[GlcNAc(b1-6)]Man(a1-6)[GlcNAc(b1-2)Man(a1-3)]Man(b1-4)GlcNAc(b1-4)GlcNAc
Outline: as §1

GlcNAc(b1-3)Fuc = target: GlcNAc(b1-3)Fuc
Outline: as §1

[25] = target: GlcNAc(b1-3)Gal(b1-4)GlcNAc(b1-3)GalNAc
Outline: as §1

[26] = target: GlcNAc(b1-3)Gal(b1-4)GlcNAc(b1-3)[GlcNAc(b1-3)Gal(b1-4)GlcNAc(b1-3)]GalNAc
Outline: as §1

[27] = target: GlcNAc(b1-3)Gal(b1-4)GlcNAc(b1-6)[Gal(b1-3)]GalNAc
Outline: as §1

GlcNAc(b1-4)GlcNAc = target: GlcNAc(b1-4)GlcNAc
Outline: as §1

[28] = target: GlcNAc(b1-4)GlcNAc(b1-4)GlcNAc(b1-4)GlcNAc(b1-4)GlcNAc
Outline: as §1

Kdn(a2-6)Gal(b1-4)GlcNAc = target: Kdn(a2-6)Gal(b1-4)GlcNAc
Outline: as §1

Man(b1-4)GlcNAc = target: Man(b1-4)GlcNAc
Outline: as §1

[29] = target: Neu5Ac(a2-3)Gal(b1-3)GlcNAc(b1-2)Man
Outline: as §1

[30] = target: Neu5Ac(a2-3)Gal(b1-3)[Fuc(a1-4)]GlcNAc(b1-3)Gal(b1-3)[Fuc(a1-4)]GlcNAc
Outline: as §1

[31] = target: Neu5Ac(a2-3)Gal(b1-3)[Neu5Ac(a2-6)]GalNAc
Outline: as §1

[32] = target: Neu5Ac(a2-3)Gal(b1-4)GlcNAc
Outline: as §1

[33] = target: Neu5Ac(a2-3)Gal(b1-4)GlcNAc(b1-3)Gal(b1-4)GlcNAc(b1-3)Gal(b1-4)GlcNAc(b1-2)Man(a1-3)[Neu5Ac(a2-3)Gal(b1-4)GlcNAc(b1-3)Gal(b1-4)GlcNAc(b1-3)Gal(b1-4)GlcNAc(b1-2)Man(a1-6)]GalNAc
Outline: as §1

[34] = target: Neu5Ac(a2-3)Gal(b1-4)[Fuc(a1-3)]GlcNAc(b1-3)Gal(b1-4)GlcNAc
Outline: as §1

[35] = target: Neu5Ac(a2-3)Gal(b1-4)[Fuc(a1-3)]GlcNAc(b1-6)[Gal(b1-3)]GalNAc
Outline: as §1

[36] = target: Neu5Ac(a2-3)[GalNAc(b1-4)]Gal(b1-4)Glc
Outline: as §1

[37] = target: Neu5Ac(a2-6)GalNAc(b1-4)GlcNAc6S
Outline: as §1

Neu5Gc(a2-6)GalNAc = target: Neu5Gc(a2-6)GalNAc
Outline: as §1

B1: Epa12 (Candida glabrata) (protein)
chain: MGSSHHHHHHSSGLVPRGSHMLEPDNSLQIFDSFLSNPSKYPLGCSPKITNPKKGLSMELYSYPYRKKGSHPCWDPAYLDPNFPRVGYKKNKLIARVDGVSGDINFNFHPKRQCTPIADYLPPNFNYNEPITTTNFTMLLYGYFKPKVTGLHTFDISADDLLFMNFGAGNAFDCCRRDSTADTFGNYVAWAIWGRRIVRNKLTVRLDKGIYYPLRLFFNNRDYYGQMRLTFKTEHGSERITDFSDYFFSVDDTSEGCPGLITYESECADVKSSTVLETDYITIQAEKE
glycan array binding signal (z-score) [1]: -0.132 | glycan array binding signal (z-score) [2]: 4.84 | glycan array binding signal (z-score) [3]: -0.345 | glycan array binding signal (z-score) (Fuc(a1-4)GlcNAc): -0.241 | glycan array binding signal (z-score) (Gal(a1-3)Gal(b1-3)GlcNAc): 1.71 | glycan array binding signal (z-score) [4]: 3.52 | glycan array binding signal (z-score) [5]: 4.44 | glycan array binding signal (z-score) [6]: 2.04 | glycan array binding signal (z-score) [7]: -0.179 | glycan array binding signal (z-score) [8]: 1.17 | glycan array binding signal (z-score) (Gal(a1-4)Gal(b1-4)Gal): -0.269 | glycan array binding signal (z-score) (Gal(a1-4)Gal(b1-4)GlcNAc): 3.53 | glycan array binding signal (z-score) [9]: 0.51 | glycan array binding signal (z-score) [10]: 1.9 | glycan array binding signal (z-score) (Gal(a1-4)GlcNAc): 5.7 | glycan array binding signal (z-score) (Gal(b1-2)Gal): 0.125 | glycan array binding signal (z-score) (Gal(b1-3)Gal(b1-4)GlcNAc): 3.49 | glycan array binding signal (z-score) (Gal(b1-3)GalNAc): 0.135 | glycan array binding signal (z-score) [11]: -0.255 | glycan array binding signal (z-score) [12]: -0.242 | glycan array binding signal (z-score) [13]: -0.34 | glycan array binding signal (z-score) [14]: -0.093 | glycan array binding signal (z-score) [15]: -0.311 | glycan array binding signal (z-score) (Gal(b1-4)Glc6S): 3.51 | glycan array binding signal (z-score) [16]: 3.61 | glycan array binding signal (z-score) [17]: -0.259 | glycan array binding signal (z-score) [18]: 0.425 | glycan array binding signal (z-score) [19]: -0.214 | glycan array binding signal (z-score) [20]: -0.206 | glycan array binding signal (z-score) [21]: -0.119 | glycan array binding signal (z-score) [22]: -0.194 | glycan array binding signal (z-score) (Gal3S(b1-4)Glc6S): -0.255 | glycan array binding signal (z-score) (Gal6S(b1-3)GlcNAc6S): 3.83 | glycan array binding signal (z-score) (Gal6S(b1-4)Glc6S): 7.51 | glycan array binding signal (z-score) (Gal6S(b1-4)GlcNAc): 1.98 | glycan array binding signal (z-score) (Gal6S(b1-4)GlcNAc6S): 8.69 | glycan array binding signal (z-score) (GalNAc(b1-6)GalNAc): -0.347 | glycan array binding signal (z-score) [23]: -0.483 | glycan array binding signal (z-score) [24]: -0.332 | glycan array binding signal (z-score) (GlcNAc(b1-3)Fuc): -0.36 | glycan array binding signal (z-score) [25]: -0.307 | glycan array binding signal (z-score) [26]: -0.348 | glycan array binding signal (z-score) [27]: -0.32 | glycan array binding signal (z-score) (GlcNAc(b1-4)GlcNAc): -0.359 | glycan array binding signal (z-score) [28]: -0.032 | glycan array binding signal (z-score) (Kdn(a2-6)Gal(b1-4)GlcNAc): -0.005 | glycan array binding signal (z-score) (Man(b1-4)GlcNAc): -0.301 | glycan array binding signal (z-score) [29]: -0.336 | glycan array binding signal (z-score) [30]: -0.342 | glycan array binding signal (z-score) [31]: -0.335 | glycan array binding signal (z-score) [32]: -0.321 | glycan array binding signal (z-score) [33]: -0.239 | glycan array binding signal (z-score) [34]: -0.251 | glycan array binding signal (z-score) [35]: -0.245 | glycan array binding signal (z-score) [36]: -0.34 | glycan array binding signal (z-score) [37]: -0.36 | glycan array binding signal (z-score) (Neu5Gc(a2-6)GalNAc): -0.309
